# Test results taken from PubChem BioAssay (Tox21).
# Unmarked numbers belong to inactive results. Inconclusive results are not listed. Entries that show only a call come without a potency. Activity calls are given as the source filed them. Unless noted, the call rests on the fitted dose curve; in most records, active means well fitted curve in the direction sought with a large enough effect in the repeat runs; inconclusive means weak or mixed curves; inactive means no such curve, though single readings can be large; an effect the other way counts as inactive or inconclusive.
# Key:
# [1] = A CellTox Green Cytotoxicity Assay to monitor cytotoxicity in HepG2 cells - 0 hour (AID 1224882); further: nearly all actives have a fitted effect of over 35% in size; further: potency means the concentration at half of the fitted maximal effect
# Method in brief: (§1)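 Measurements at 0, 8, 16, 24, 32 and 40 h of treatment captured CellTox Green fluorescence in HepG2 cells that had been co-plated with reagent and preincubated 5 h at 37 C/5% CO2.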
# [2] = A CellTox Green Cytotoxicity Assay to monitor cytotoxicity in HepG2 cells - 32 hour (AID 1224883); further: nearly all actives have a fitted effect of over 50% in size; further: potency means the concentration at half of the fitted maximal effect
# Method in brief: as §1
# [3] = A CellTox Green Cytotoxicity Assay to monitor cytotoxicity in HEK293 cells - 8 hour (AID 1224884); further: nearly all actives have a fitted effect of over 35% in size; further: potency means the concentration at half of the fitted maximal effect
# Method in brief: (§2)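 Tox21 screen in HEK293: membrane-impermeant cyanine dye fluoresces on binding dead-cell DNA; compound pinned 5 h post-seeding, plates held at 37 C, signal read repeatedly through 40 h.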
# [4] = qHTS RealTime-Glo MT Cell Viability Assay in HepG2 cells - 16 hour (AID 1224885); further: nearly all actives have a fitted effect of over 50% in size
# Method in brief: (§3)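 HepG2 cells were seeded at 600 cells/well together with NanoLuc luciferase and a cell-permeant prosubstrate, preincubated 5 h at 37 C/5% CO2, then pin-dosed with compounds in DMSO. Nonlytic luminescence from viable cells was read at each time point.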
# [5] = qHTS RealTime-Glo MT Cell Viability Assay in HEK293 cells - 8 hour (AID 1224887); further: nearly all actives have a fitted effect of over 50% in size; further: potency means the concentration at half of the fitted maximal effect; on activity change, negative = cytotoxicity: top concentration of the series differs between compounds
# Method in brief: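 HEK293 + NanoLuc + prosubstrate, 600 cells/well; 5 h, 37 C/5% CO2; compound 23 nL in DMSO by pintool; 37 C; luminescence read at 0, 8, 16, 24, 32 and 40 h time points.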
# [6] = A CellTox Green Cytotoxicity Assay to monitor cytotoxicity in HEK293 cells - 16 hour (AID 1224888); further: nearly all actives have a fitted effect of over 35% in size
# Method in brief: as §2
# [7] = qHTS RealTime-Glo MT Cell Viability Assay in HepG2 cells - 0 hour (AID 1224889); further: nearly all actives have a fitted effect of over 50% in size
# Method in brief: as §3
# [8] = A CellTox Green Cytotoxicity Assay to monitor cytotoxicity in HepG2 cells - 8 hour (AID 1224890); further: nearly all actives have a fitted effect of over 45% in size; further: potency means the concentration at half of the fitted maximal effect
# Method in brief: as §1
# [9] = qHTS assay to identify small molecule antagonists of the estrogen receptor alpha (ER-alpha) signaling pathway using the BG1 cell line in the presence of 0.1 nM 17-beta-estradiol - cell viability counter screen (AID 1259241); further: nearly all actives have a fitted effect of over 40% in size
# Method in brief: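 CellTiter-Fluor read (30 min, 37C) on ER-alpha/ERE-luc VM7Luc4E2 cells; 22 hr compound treatment; agonist 0.1 nM E2 final; same-well multiplex.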
# [10] = qHTS assay to identify small molecule antagonists of the androgen receptor (AR) signaling pathway using the MDA cell line in the presence of 0.5 nM R1881 - cell viability counter screen (AID 1259242); further: nearly all actives have a fitted effect of over 45% in size; further: potency means the concentration at half of the fitted maximal effect
# Method in brief: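 Concentration-response screen of compounds for toxicity in MDA-kb2 reporter cells: 16 hr at 37C with 0.5 nM R1881, endpoint live-cell protease fluorescence measured in the reporter wells.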
# [11] = qHTS assay to identify small molecule HDAC inhibitors (AID 1259364); further: potency means the concentration at half of the fitted maximal effect;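 further: wild-type HCT-116 cells with endogenous class I/II HDAC activity; nearly all actives have a fitted effect of over 45% in size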; on activity change, negative = inhibition: top concentration of the series differs between compounds
# Method in brief: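 Screening used wild-type human colon HCT-116 cells incubated overnight, dosed with compounds for 2 hours, and assayed with a homogeneous luminogenic HDAC I/II reagent for 30 minutes at room temperature.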
# [12] = qHTS assay to identify small molecule HDAC inhibitors - cell viability counter screen (AID 1259365); further: nearly all actives have a fitted effect of over 50% in size; further: potency means the concentration at half of the fitted maximal effect; on activity change, negative = cytotoxicity: series mostly up to about 92 µM
# Method in brief: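 To flag cytotoxic hits, 1,500 wild-type HCT-116 cells per well, plated the day before, receive test compounds for 2hr at 37 C before CellTiter-Glo reagent and a luminescence read.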
# [13] = qHTS assay to identify small molecule agonists of the sonic hedgehog signaling (Shh) pathway - cell viability counter screen (AID 1259366); further: nearly all actives have a fitted effect of over 50% in size; further: potency means the concentration at half of the fitted maximal effect
# Method in brief: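 Fluorescence from CellTiter-Fluor reports live cells in this counter screen. NIH/3T3-derived Gli1-Luc reporter cells receive test compounds for 24hr at 37C; reagent goes in at 23hr.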
# [14] = qHTS assay to identify small molecule antagonists of the sonic hedgehog signaling (Shh) pathway - cell viability counter screen (AID 1259367); further: nearly all actives have a fitted effect of over 55% in size; further: potency means the concentration at half of the fitted maximal effect
# Method in brief: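 Conditioned medium drove Shh signaling in 3T3 Gli1-Luc cells exposed to compounds at 37C and 5% CO2. Viability was determined from CellTiter-Fluor fluorescence, with reagent incubated 1 hr after 23 hr of treatment.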
# [15] = qHTS assay to identify small molecule agonists of the sonic hedgehog signaling (Shh) pathway (AID 1259368; calls by dose curve;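 further: NIH/3T3-derived 3T3Gli1-Luc cells carrying a stable Gli1-driven firefly luciferase reporter; series mostly up to about 92 µM; nearly all actives have a fitted effect of over 15% in size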)
# Method in brief: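 Hedgehog pathway agonism scored by increased firefly luciferase luminescence in 3T3Gli1-Luc cells treated 24 hr at 37 C; detection used a 30 min room-temperature reagent incubation.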
# [16] = qHTS RealTime-Glo MT Cell Viability Assay in HEK293 cells - 24 hour (AID 1224886); further: nearly all actives have a fitted effect of over 50% in size; further: potency means the concentration at half of the fitted maximal effect; on activity change, negative = cytotoxicity: top concentration of the series differs between compounds
# Method in brief: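 HEK293 cells were seeded at 600 cells/well together with NanoLuc luciferase and cell-permeant prosubstrate, preincubated 5 h at 37 C/5% CO2, then given compound in DMSO by pintool. Luminescence from viable-cell prosubstrate reduction was read repeatedly over 40 h.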
# [17] = biological target: Estrogen receptor (Homo sapiens) (UniProt P03372); assay: qHTS assay to identify small molecule antagonists of the estrogen receptor alpha (ER-alpha) signaling pathway using the BG1 cell line in the presence of 0.1 nM 17-beta-estradiol (AID 1259244); further: nearly all actives have a fitted effect of over 50% in size
# Method in brief: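 Compounds were tested against 0.1 nM (final) 17beta-estradiol in VM7Luc4E2 cells, which express full-length ER-alpha and an ERE-luciferase reporter; luminescence was recorded following 22 h exposure.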
# [18] = A CellTox Green Cytotoxicity Assay to monitor cytotoxicity in HEK293 cells - 32 hour (AID 1224881); further: nearly all actives have a fitted effect of over 40% in size; further: potency means the concentration at half of the fitted maximal effect
# Method in brief: as §2
# [19] = qHTS assay to identify small molecule phospholipidosis (PLD) inducers (AID 1259344; active means well fitted curve in the direction sought with a large enough effect; an effect the other way counts as inactive or inconclusive)
# Method in brief: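 After 4 h attachment on collagen I, HepG2 cells were dosed with compound alongside LipidTOX Red, kept 24 h at 37 C, fixed, and imaged for lamellar phospholipid pits.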
# [20] = biological target: Androgen receptor (Homo sapiens) (UniProt P10275); assay: qHTS assay to identify small molecule antagonists of the androgen receptor (AR) signaling pathway using the MDA cell line in the presence of 0.5 nM R1881 (AID 1259243); further: nearly all actives have a fitted effect of over 50% in size
# Method in brief: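 With R1881 held at 0.5 nM (final), compound effects on MMTV-luciferase expression in MDA-kb2 cells were scored by luminescence after a 16 hr, 37C incubation.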
# Estrogen receptor (Homo sapiens), sequence (P03372 whole entry, looked up): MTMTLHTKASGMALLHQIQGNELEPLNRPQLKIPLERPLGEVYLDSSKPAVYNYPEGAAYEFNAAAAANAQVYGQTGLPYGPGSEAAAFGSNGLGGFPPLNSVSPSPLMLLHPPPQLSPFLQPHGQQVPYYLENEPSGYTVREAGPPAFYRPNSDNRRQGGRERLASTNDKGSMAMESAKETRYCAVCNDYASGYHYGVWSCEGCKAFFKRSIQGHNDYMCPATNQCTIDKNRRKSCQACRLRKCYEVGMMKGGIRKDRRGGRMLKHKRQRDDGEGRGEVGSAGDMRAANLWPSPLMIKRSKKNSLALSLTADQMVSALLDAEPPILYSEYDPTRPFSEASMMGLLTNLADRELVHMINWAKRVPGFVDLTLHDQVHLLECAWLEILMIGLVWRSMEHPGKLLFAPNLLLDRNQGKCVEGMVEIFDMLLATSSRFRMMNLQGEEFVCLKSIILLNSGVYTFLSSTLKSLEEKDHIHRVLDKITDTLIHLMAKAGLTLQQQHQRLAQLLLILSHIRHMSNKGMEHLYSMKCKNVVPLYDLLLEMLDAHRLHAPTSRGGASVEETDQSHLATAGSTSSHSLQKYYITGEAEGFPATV
# Androgen receptor (Homo sapiens), sequence (P10275 whole entry, looked up): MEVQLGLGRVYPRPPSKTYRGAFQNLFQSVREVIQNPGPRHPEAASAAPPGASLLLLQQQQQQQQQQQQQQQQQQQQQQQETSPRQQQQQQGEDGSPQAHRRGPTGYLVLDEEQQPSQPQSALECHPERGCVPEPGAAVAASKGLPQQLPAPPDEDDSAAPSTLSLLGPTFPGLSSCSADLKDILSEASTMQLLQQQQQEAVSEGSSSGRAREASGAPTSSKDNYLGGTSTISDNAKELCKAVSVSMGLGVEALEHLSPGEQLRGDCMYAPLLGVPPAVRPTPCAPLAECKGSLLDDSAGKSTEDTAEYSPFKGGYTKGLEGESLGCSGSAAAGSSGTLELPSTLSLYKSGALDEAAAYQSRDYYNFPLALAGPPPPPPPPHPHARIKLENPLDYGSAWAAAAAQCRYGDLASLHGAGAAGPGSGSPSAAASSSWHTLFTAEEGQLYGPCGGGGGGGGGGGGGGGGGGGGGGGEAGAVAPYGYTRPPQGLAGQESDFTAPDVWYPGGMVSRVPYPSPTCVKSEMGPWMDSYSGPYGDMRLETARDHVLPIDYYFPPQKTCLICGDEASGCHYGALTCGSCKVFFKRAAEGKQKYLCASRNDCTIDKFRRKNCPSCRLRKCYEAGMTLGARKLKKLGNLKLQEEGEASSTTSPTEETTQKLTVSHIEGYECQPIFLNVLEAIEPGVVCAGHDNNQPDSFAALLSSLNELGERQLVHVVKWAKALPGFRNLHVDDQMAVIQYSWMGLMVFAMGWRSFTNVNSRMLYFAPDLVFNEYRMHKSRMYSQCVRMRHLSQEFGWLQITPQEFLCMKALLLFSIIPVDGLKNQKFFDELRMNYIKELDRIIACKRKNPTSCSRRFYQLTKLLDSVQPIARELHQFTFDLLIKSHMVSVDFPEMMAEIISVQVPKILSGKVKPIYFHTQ
smiles,measurement,setting,value
CC(C)Nc1ccc(NC(C)C)c2c1C(=O)c1ccccc1C2=O,Potency,[1],inactive
same,Potency,[2],9.06 µM (active)
same,Potency,[3],inactive
same,Potency,[4],inactive
same,Potency,[5],inactive
same,Potency,[6],inactive
same,Potency,[7],inactive
same,Potency,[8],inactive
same,Potency,[9],inactive
same,Potency,[10],inactive
same,Potency,[11],12.7 µM (active)
same,Potency,[12],12.7 µM (active)
same,Potency,[13],inactive
same,Potency,[14],inactive
same,outcome,[15],inactive
CCNc1cc(O)ccc1C,Potency,[1],inactive
same,Potency,[2],inactive
same,Potency,[3],inactive
same,Potency,[4],inactive
same,Potency,[16],inactive
same,Potency,[7],inactive
same,Potency,[8],inactive
same,Potency,[9],inactive
same,Potency,[10],inactive
same,Potency,[17],inactive
same,Potency,[11],inactive
same,Potency,[12],inactive
same,outcome,[15],inactive
CCOC(=O)COC(=O)c1cc(Oc2ccc(C(F)(F)F)cc2Cl)ccc1[N+](=O)[O-],Potency,[1],inactive
same,Potency,[2],inactive
same,Potency,[3],inactive
same,Potency,[4],inactive
same,Potency,[5],49 µM (active)
same,Potency,[6],inactive
same,Potency,[7],inactive
same,Potency,[8],inactive
same,Potency,[9],inactive
same,Potency,[10],inactive
same,Potency,[11],inactive
same,Potency,[12],inactive
same,Potency,[13],inactive
same,Potency,[14],inactive
same,outcome,[15],inactive
CCC(CC)Nc1ccc(C)c(C)c1,Potency,[1],inactive
same,Potency,[2],inactive
same,Potency,[3],inactive
same,Potency,[4],inactive
same,Potency,[16],inactive
same,Potency,[5],inactive
same,Potency,[6],inactive
same,Potency,[7],inactive
same,Potency,[8],inactive
same,Potency,[9],inactive
same,Potency,[10],inactive
same,Potency,[17],inactive
same,Potency,[11],inactive
same,Potency,[12],inactive
same,Potency,[13],inactive
same,Potency,[14],inactive
same,outcome,[15],inactive
CCN(CC)CCOC(=O)C(c1ccccc1)C1CCCCC1 (stereo unspecified),Potency,[18],23.9 µM (active)
same,Potency,[3],inactive
same,Potency,[6],inactive
same,Potency,[7],inactive
same,Potency,[10],inactive
same,Potency,[17],inactive
same,Potency,[19],inactive
same,Potency,[11],inactive
same,Potency,[12],inactive
same,outcome,[15],inactive
CCOC(=O)Cc1cccc2ccccc12,Potency,[18],inactive
same,Potency,[3],inactive
same,Potency,[16],inactive
same,Potency,[6],inactive
same,Potency,[9],inactive
same,Potency,[10],inactive
same,Potency,[17],inactive
same,Potency,[11],inactive
same,Potency,[12],inactive
same,Potency,[13],inactive
same,Potency,[14],inactive
same,outcome,[15],inactive
Clc1ccc2c(c1)CCc1cccnc1C2=C1CCNCC1,Potency,[1],inactive
same,Potency,[2],23.9 µM (active)
same,Potency,[3],inactive
same,Potency,[4],inactive
same,Potency,[5],inactive
same,Potency,[6],inactive
same,Potency,[7],inactive
same,Potency,[8],inactive
same,Potency,[9],inactive
same,Potency,[10],inactive
same,Potency,[17],inactive
same,Potency,[11],inactive
same,Potency,[12],inactive
same,Potency,[13],11.9 µM (active)
same,outcome,[15],inactive
NC(=O)C(c1ccccc1)(c1ccccc1)[C@@H]1CCN(CCc2ccc3c(c2)CCO3)C1,Potency,[1],23.9 µM (active)
same,Potency,[2],23.9 µM (active)
same,Potency,[3],21.3 µM (active)
same,Potency,[4],inactive
same,Potency,[7],inactive
same,Potency,[8],21.3 µM (active)
same,Potency,[9],inactive
same,Potency,[10],inactive
same,Potency,[11],inactive
same,Potency,[12],inactive
same,Potency,[14],inactive
same,outcome,[15],inactive
Nc1cccc([N+](=O)[O-])c1,Potency,[18],inactive
same,Potency,[3],inactive
same,Potency,[4],inactive
same,Potency,[16],inactive
same,Potency,[5],inactive
same,Potency,[6],inactive
same,Potency,[7],inactive
same,Potency,[8],inactive
same,Potency,[10],inactive
same,Potency,[20],inactive
same,Potency,[17],inactive
same,Potency,[11],inactive
same,Potency,[12],inactive
same,Potency,[13],inactive
same,Potency,[14],inactive
same,outcome,[15],inactive
COc1ccc(C(=O)c2ccc(OC)cc2O)c(O)c1,Potency,[1],inactive
same,Potency,[2],inactive
same,Potency,[3],inactive
same,Potency,[4],inactive
same,Potency,[16],24.7 µM (active)
same,Potency,[7],inactive
same,Potency,[8],inactive
same,Potency,[9],inactive
same,Potency,[10],inactive
same,Potency,[17],inactive
same,Potency,[11],30.9 µM (active)
same,Potency,[12],inactive
same,Potency,[13],inactive
same,Potency,[14],inactive
same,outcome,[15],inactive
COc1cc2nc(Cl)nc(N)c2cc1OC,Potency,[1],inactive
same,Potency,[2],inactive
same,Potency,[3],inactive
same,Potency,[4],inactive
same,Potency,[6],inactive
same,Potency,[7],inactive
same,Potency,[8],inactive
same,Potency,[9],inactive
same,Potency,[10],inactive
same,Potency,[20],inactive
same,Potency,[17],inactive
same,Potency,[11],inactive
same,Potency,[12],inactive
same,Potency,[13],inactive
same,Potency,[14],inactive
same,outcome,[15],inactive
C/C=C/C(=O)CC,cytotoxicity,[1],0.505% [at 15.8 µM]
same,cytotoxicity increase,[2],2.71% [at 15.8 µM]
same,cytotoxicity increase,[3],1.29% [at 15.8 µM]
same,"activity change, negative = cytotoxic",[4],0.412% [at 15.8 µM]
same,"activity change, negative = cytotoxicity",[16],0.822% [at 15.8 µM]
same,"activity change, negative = cytotoxicity",[5],0.36% [at 15.8 µM]
same,activity change,[6],"0.377% [at 15.8 µM, active compounds read high]"
same,"activity change, negative = cytotoxicity",[7],4.66% [at 15.8 µM]
same,cytotoxicity increase,[8],6.47% [at 15.8 µM]
same,"activity change, negative = cytotoxicity",[9],0.659% [at 19 µM]
same,"viability change, negative = cytotoxic",[10],-0.0358% [at 19 µM]
same,Potency,[17],inactive
same,"activity change, negative = inhibition",[11],-0.325% [at 19 µM]
same,"activity change, negative = cytotoxicity",[12],-0.534% [at 19 µM]
same,"viability change, negative = cytotoxic",[13],14.7% [at 19 µM]
same,activity change,[15],-3.94% [at 18.9 µM]
Cc1ccc(N=Nc2c(O)c(C(=O)O)cc3ccccc23)c(S(=O)(=O)O)c1,Potency,[1],inactive
same,Potency,[2],inactive
same,Potency,[3],inactive
same,Potency,[4],inactive
same,Potency,[16],inactive
same,Potency,[6],inactive
same,Potency,[7],inactive
same,Potency,[8],inactive
same,Potency,[10],11.8 µM (active)
same,Potency,[11],inactive
same,Potency,[12],inactive
same,Potency,[14],13.3 µM (active)
same,outcome,[15],inactive
CC(=O)c1cccc([N+](=O)[O-])c1,Potency,[1],inactive
same,Potency,[2],inactive
same,Potency,[3],inactive
same,Potency,[4],inactive
same,Potency,[16],inactive
same,Potency,[5],inactive
same,Potency,[6],inactive
same,Potency,[7],inactive
same,Potency,[8],inactive
same,Potency,[10],inactive
same,Potency,[17],inactive
same,Potency,[11],inactive
same,Potency,[12],inactive
same,Potency,[13],inactive
same,Potency,[14],inactive
same,outcome,[15],inactive
